Assay results as given in PubChem BioAssay AID2685 (National Center for Advancing Translational Sciences (NCATS), 2010).
Out of some 320,000 compounds screened, about 2,100 (0.66%) were called active. About 53% were inconclusive and are not listed. Calls follow the shape of the dose curve; as a rule, active = well fitted inhibition curve with a large enough effect in the signal ratio, with a control signal flat (not every such curve was filed as active); inconclusive = small, poorly fitted or top-dose-only effect, or effect the other way, or a change in a side signal; inactive = flat fitted curve, though single readings scatter; the % refers to the signal ratio. The sample as a whole holds a higher share of actives than the screen did.

assay: qHTS Assay for Lipid Storage Modulators in Drosophila S3 Cells; conditions: BODIPY lipid droplet fluorescence, 18-24 h, cells fed with added oleic acid; cell number change: measured here: cell count max response; series mostly up to 46.1 µM; lipid storage change, negative = inhibition: at the top concentration;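 as to cell number change: cells counted by Cell Tracker Red CMTPX staining in the red channel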; as to lipid storage change, negative = inhibition: % is scaled to controls: 0 for no effect and ±100 for the full control effect
How it was run: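 Laser-scanning cytometry quantifies lipid droplet accumulation (500–530 nm total intensity; droplet/cell object ratio) in oleic acid-fed (400 uM added) Drosophila S3 cells treated with a concentration series. 20 uM Triacsin C defined 100% inhibition.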
Potency is read from the fitted curve at half-maximal effect.

Compound | lipid storage change, negative = inhibition | cell number change [%] | outcome | Potency
N#CC(C(=O)O)=C1CCCC1 | – | -10.5 | – | 23.1 µM (active)
COc1ccc(C(=O)NCCc2c[nH]c3ccccc23)cc1OC | 18% (inactive) | -1.75 | – | –
Cc1cc(C)nc(OC(C(=O)O)C(OCc2ccccc2)(c2ccccc2)c2ccccc2)n1 (stereo unspecified) | 14.5% (inactive) | -6.47 | – | –
Cc1ccc(/C=C/C(=O)N(Cc2cccs2)C2CCS(=O)(=O)C2)cc1 (stereo unspecified) | 18.4% (inactive) | 11.3 | – | –
CCOc1ccccc1OCCCC(=O)N1CCN(S(=O)(=O)c2ccc(C)cc2)CC1 | – | -13.5 | inactive | –
Nc1c(C(=O)Nc2ccccc2)sc2nc3c(c(-c4ccco4)c12)CCCC3 | 12.6% (inactive) | -3.84 | – | –
CCOc1ccc2ccccc2c1/C=N\NC(=O)c1ccc([N+](=O)[O-])cc1 | – | -16.1 | – | 6.51 µM (active)
O=C1CCCN1CCCNS(=O)(=O)c1ccc(F)c(F)c1 | -21.9% (inactive) | 3.84 | – | –
N=c1oc2ccccc2cc1C(=O)Nc1ccccc1 | – | 8.78 | inactive | –
Cc1cc(C)cc(C(=O)Nc2ccc(NC(=O)c3cccs3)cc2)c1 | -11% (inactive) | 17.7 | – | –
COc1ccc(OC)c(NC2c3ncccc3C(=O)N2Cc2ccco2)c1 (stereo unspecified) | 7.69% (inactive) | – | – | –
Cc1cc(C)n(-c2nnc(C)n2/N=C/c2ccccc2O)n1 | – | -5.58 | – | 18.4 µM (active)
COc1cc(NC2CCCCC2O)c2nc(-c3ccc(Cl)cc3)ccc2c1 (stereo unspecified) | – | -29.8 | – | 14.6 µM (active)
Cc1ccc(S(=O)(=O)N(CC(=O)N2CCC(C)CC2)c2cccc(C)c2)cc1 | – | – | inactive | –
OCCN(Cc1ccccc1)CC1CC2C=CC1C2 (stereo unspecified) | – | 0.638 | – | 29.1 µM (active)
COc1ccc(-c2onc3ccc(Cl)cc23)cc1 | – | – | inactive | –
CCn1c(SCC(=O)NC2CC2)nnc1C(C)Oc1ccccc1 (stereo unspecified) | 5.84% (inactive) | – | – | –
O=C(O)/C(=C\C(=O)c1ccccc1)Nc1ccccc1 | 19.7% (inactive) | 1.05 | – | –
CN(Cc1c(F)cccc1Cl)C(=O)c1cc2ccccc2o1 | 4.71% (inactive) | – | – | –
CN(CC1CCCO1)S(=O)(=O)c1ccc(C(=O)Nc2ccc(F)cc2)cc1 (stereo unspecified) | – | -21.7 | – | 23.1 µM (active)
O=C(COc1ccc([N+](=O)[O-])cc1)Nc1ccc(N2CCN(C(=O)c3ccco3)CC2)cc1 | – | -6.49 | – | 2.06 µM (active)
Cn1cc(CCC(=O)N2CCCC(CCC(=O)NCc3ccccc3F)C2)cn1 (stereo unspecified) | – | 3.88 | inactive | –
COC(=O)c1ccc(NC(=O)CSc2nc3[nH]ncc3c(=O)[nH]2)cc1 | -11.4% [at 0.0737 µM] (inactive) | – | – | –
CC1CC(C)CN(CCCNC(=O)C2CCCN(c3nnc(N4CCCC4=O)s3)C2)C1 (stereo unspecified) | – | 2.76 | inactive | –

Compound | lipid storage change, negative = inhibition | cell number change [%] | outcome | Potency
CC(=C\C(=O)O)/C(=C/c1ccc(C)o1)C(=O)O | – | -12.8 | inactive | –
Cc1cc(C)cc(C(=O)N2CCC3(CC2)NCCc2[nH]cnc23)c1 | -13.7% (inactive) | – | – | –
CCOC(=O)[C@@H]1[C@H]2COc3ccccc3[C@H]2N2C(=O)N(c3ccc(C(F)(F)F)cc3)C(=O)[C@]12C | – | 21.9 | – | 1.46 µM (active)
O=c1[nH]cnc2sc3c(c12)CCC3 | -3.12% (inactive) | 25.4 | – | –
Cc1nn(C(C)CC(=O)O)c(C)c1C (stereo unspecified) | – | – | – | 23.1 µM (active)
CCC(C)NC(=O)NCc1ccccc1F (stereo unspecified) | -1.24% (inactive) | 2.87 | – | –
CCc1ccc(-c2ccc(SCc3ccccn3)nn2)cc1 | 1.79% (inactive) | -1.78 | – | –
COc1ccc(C(=O)NCCOc2cccc(OC)c2)cc1 | 14.8% (inactive) | 26.7 | – | –
O=C(CC1C(=O)NC2CCCCC2N1C(=O)c1ccc(F)cc1)Nc1ccccc1 (stereo unspecified) | – | 18 | – | 29.1 µM (active)
COC(=O)c1sccc1NC(=O)CC1C(=O)NCCN1C(=O)c1c(F)cccc1Cl (stereo unspecified) | 4.81% (inactive) | 12.2 | – | –
Cc1cc(NC(=O)CCC(=O)N(CC(=O)NCC2CCCO2)c2ccccc2C)no1 (stereo unspecified) | 6.36% (inactive) | 5.33 | – | –
O=C(CN(C(=O)CCC(=O)Nc1ccccn1)c1ccc2c(c1)OCCO2)NCCc1ccccc1 | 9.9% (inactive) | -14.1 | – | –
COc1ccc(COC(=O)c2cccc(S(=O)(=O)N3CCCC3)c2)cc1F | – | -0.63 | inactive [at 0.369 µM] | –
CN(CC(=O)Nc1cccc(F)c1)C(=O)c1cccc2ccccc12 | – | -19.1 | – | 5.8 µM (active)
COc1ccc(OCC(=O)N/N=C/C2CC=CCC2)cc1 (stereo unspecified) | – | -11.3 | inactive | –
CCOC(=O)CN(C(=O)COc1nc(C)cc(C)c1C#N)c1cccc(Cl)c1 | 3.11% (inactive) | 6.09 | – | –
Nc1ccccc1C(=O)NNc1c2ccccc2nc2ccccc12 | – | -7.95 | inactive | –
O=C(COc1ccc(F)cc1)NCCCn1ccnc1 | – | -6.85 | – | 25.9 µM (active)
O=c1c2cc(Br)ccc2[nH]c(=S)n1Cc1ccccc1 | 48.1% (inactive) | – | – | –
CN(C(=O)CSc1nnc(-c2ccccc2)n1C)C1CCS(=O)(=O)C1 (stereo unspecified) | 14.6% (inactive) | – | – | –
CN(CCCNC(=O)CSc1cc(=O)n(C)c2ccc(Cl)cc12)Cc1ccccc1 | 1.37% (inactive) | -6.41 | – | –
CN(CC(=O)Nc1ccc(Cl)cc1)CC(=O)Nc1ccc(C(N)=O)cc1 | 0.257% (inactive) | -11 | – | –
CCC(=O)Nc1ccc(NC(=O)CSc2nnc(-c3ccco3)n2C)cc1 | -25.5% (inactive) | 8.55 | – | –
COc1ccc(Cl)cc1NC(=O)CN(C)CC(=O)Nc1ccccc1-c1ccccc1 | 1.41% (inactive) | 22.9 | – | –

Compound | lipid storage change, negative = inhibition | cell number change [%] | outcome | Potency
O=C(Nc1ccc(N2CCN(C(=O)c3ccco3)CC2)cc1)c1ccco1 | 0.808% (inactive) | 25.3 | – | –
O=C(CN1CCCCCC1)Nc1ccc([N+](=O)[O-])cc1Cl | – | -17.1 | inactive | –
CNC(=O)C(=O)Nc1nc(C23CC4CC(CC(C4)C2)C3)cs1 | 0.543% (inactive) | – | – | –
COc1ccc(-n2nc(C(=O)NCC(=O)N3CCN(Cc4ccccc4)CC3)c3ccccc3c2=O)cc1 | – | 5.41 | – | 0.651 µM (active)
Cc1ccccc1NC(=O)/C=C/c1cccs1 | -3.06% (inactive) | -15.7 | – | –
Nn1cc(-c2ccccc2)nc1SCC(=O)NCCN1C(=O)CSC1=O | 3.23% (inactive) | -20.3 | – | –
O=C(COc1ccc(Br)cc1)NCCCn1ccnc1 | -17.2% (inactive) | 9.25 | – | –
COc1ccccc1N(CC(=O)NCCc1ccccc1)C(=O)CCC(=O)Nc1nccs1 | – | -5.22 | – | 2.06 µM (active)
O=C(NC1CC1)C1=C[C@H](c2ccc3c(c2)OCO3)C[C@H](OCc2ccc(CO)cc2)O1 | 9.56% (inactive) | 3.05 | – | –
O=C(O)c1ccccc1C(=O)N1CCN(c2ccccc2)CC1 | -1.29% (inactive) | 0.845 | – | –
C#CCOc1ccc(C2C3=C(CC(C)(C)CC3=O)N(CC(=O)O)C3=C2C(=O)CC(C)(C)C3)cc1OC | – | -7.42 | – | 10.3 µM (active)
COc1ccc(OC)c(NC(=O)C2CCCCC2C(=O)O)c1 (stereo unspecified) | 4.14% (inactive) | 2.85 | – | –
CCCCC[C@H]1CN(CCc2ccccc2)C(=O)[C@@H]1CC(=O)NCc1ccc(OC)cc1 | -6.03% (inactive) | -13.8 | – | –
COCCN(C(=S)Nc1ccccc1OC)C(C)c1cccs1 (stereo unspecified) | 18.6% (inactive) | 10.3 | – | –
Cc1ccc(S(=O)(=O)N/N=C\C=C\c2ccccc2)cc1 | 7.89% (inactive) | – | – | –
O=C1Nc2ccc(Br)cc2C1(O)c1ccccc1 (stereo unspecified) | 3% (inactive) | 20.9 | – | –
COCCCn1c(C(=O)NCCN2CCOCC2)cc2c(=O)n3ccccc3nc21 | – | 5.41 | – | 1.84 µM (active)
CCC(C(=O)NC1CCCC1)N(Cc1ccccc1Cl)C(=O)c1snc(C(N)=O)c1N (stereo unspecified) | – | -3.04 | – | 0.58 µM (active)
CN(C)CCCNc1oc(-c2cccc(Cl)c2)nc1C#N | – | 5.97 | – | 23.1 µM (active)
COc1ccccc1C(=O)NC(=O)COC(=O)c1oc2ccccc2c1C | -2% (inactive) | 20 | – | –
Cc1ccc(S(=O)(=O)N/N=C/c2ccc3nccnc3c2)cc1 | 9.08% (inactive) | -5.68 | – | –
O=C(COC(=O)c1ccccn1)Nc1cccc(Cl)c1 | -15.1% (inactive) | -4.94 | – | –
Cc1cc(C)nc(SCC(=O)Nn2cnnc2)n1 | -6.33% (inactive) | -0.845 | – | –
CC1(C)C2CCC(C2)C1(C)NC(=O)C[N+](C)(C)C (stereo unspecified) | -8.8% (inactive) | 7.74 | – | –

Compound | lipid storage change, negative = inhibition | cell number change [%] | outcome | Potency
COc1ccc(N(C(=O)CNC(=O)c2cccs2)C(C(=O)NCC2CCCO2)c2ccccc2)c(OC)c1 (stereo unspecified) | 22.3% (inactive) | 5.71 | – | –
Cc1ccc(C(=O)Nc2cccc(C(=O)O)c2)cc1 | -0.691% (inactive) | -13.9 | – | –
CCOc1cc(C(=O)N2CCC(CC3CC(c4cccc(Br)c4)=NO3)(C(=O)NCC3CCCCC3)CC2)cc(OCC)c1OCC (stereo unspecified) | – | 23.9 | – | 2.06 µM (active)
CCOc1ccc(C(=O)CCC(=O)N(CC)CC(=O)NCc2cccs2)cc1 | – | 12.9 | inactive | –
CCN(CC)CCNc1nc2c(c(=O)n(C)c(=O)n2C)n1C/C=C(/C)Cl | -2.52% (inactive) | -1.05 | – | –
C/C(CC(O)c1ccc2ccccc2n1)=N/O (stereo unspecified) | – | 3.68 | – | 10.3 µM (active)
O=c1cc2c(n[nH]1)-c1ccccc1CC2 | – | 1.15 | inactive | –
CC(=O)COc1nc2c(c(-c3ccco3)c1C#N)CCc1ccccc1-2 | -0.398% (inactive) | 7.55 | – | –
Oc1ccccc1N1CCN(c2ncnc3scc(-c4ccccc4)c23)CC1 | – | -12.6 | – | 0.92 µM (active)
O=C(C1=C(O)C(=O)N(CCc2ccccc2)C1c1cccs1)c1ccco1 (stereo unspecified) | – | – | inactive | –
CC(=O)c1cccc(NC(=O)c2cccc(S(=O)(=O)N3CCOCC3)c2)c1 | – | 0.952 | inactive | –
Cc1cnc2cc([N+](=O)[O-])ccc2n1 | -3.52% (inactive) | 9.36 | – | –
COc1ccccc1NC(=O)c1ccc(NC(=O)CSc2ncn[nH]2)cc1 | -6.68% (inactive) | -3.32 | – | –
CC(OC(=O)Cc1n[nH]c(=O)c2ccccc12)C(=O)Nc1ccc(F)cc1 (stereo unspecified) | – | -13.8 | inactive [at 0.0737 µM] | –
CCN(CC)c1ccc(/C=N/NC(=S)NC)c(O)c1 | – | 2.22 | inactive | –
Cc1ccccc1-n1c(C)n[nH]c1=S | 3.14% (inactive) | 1.24 | – | –
Cc1ccc(C(c2sc3ncnn3c2O)N2CC(C)CC(C)C2)cc1 (stereo unspecified) | – | -0.62 | inactive | –
Cc1ccc(NC(=O)CSc2nnc(CNC(=O)c3ccco3)o2)cc1 | – | – | inactive | –
CN(CC(=O)OCC(=O)c1c(N)n(C)c(=O)n(C)c1=O)S(=O)(=O)c1ccc(Cl)cc1 | -4.29% (inactive) | -11.5 | – | –
CC(C)N1CCc2c(sc(NC(=O)c3ccc(S(=O)(=O)N4CCOCC4)cc3)c2C(N)=O)C1 | -5.59% (inactive) | 0.268 | – | –
c1ccc(-c2csc3ncnc(NCCN4CCOCC4)c23)cc1 | -15.7% (inactive) | -69.5 | – | –
CCCOC(=O)c1ccc(OCC(O)CN2CCN(C(=O)c3ccccc3)CC2)cc1 (stereo unspecified) | 13.2% (inactive) | 0.922 | – | –
COc1ccc(C(=O)NCC(=O)NCCc2c[nH]c3ccccc23)cc1OC | 5.27% (inactive) | 7.36 | – | –
